# Many of the other results were omitted from the sample, so the strongest signals are more common in it than they were.
# What was measured:
# Experiment in all cases: glycan array binding signal (z-score within array); higher = stronger binding
# Conditions in all cases: glycan notation: IUPAC condensed, linker removed
# [1] = molecular target: Fuc(a1-2)Gal(b1-3)GalNAc(a1-3)[Fuc(a1-2)]Gal(b1-4)GlcNAc
# Procedure, shortened: (§1)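 The Consortium for Functional Glycomics database supplied 3228 glycan arrays, of which those lacking an available protein sequence were dropped. The binding signal, a within-array Z-score, was averaged across arrays of the same protein sequence and across linkers. Negative scores can be read as non-binding.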
# [2] = molecular target: Fuc(a1-2)Gal(b1-3)GlcNAc(b1-3)[Gal(b1-4)GlcNAc(b1-6)]Gal(b1-4)Glc
# Procedure, shortened: as §1
# [3] = molecular target: Fuc(a1-2)Gal(b1-4)GlcNAc(b1-2)[Fuc(a1-2)Gal(b1-4)GlcNAc(b1-4)]Man(a1-3)[Fuc(a1-2)Gal(b1-4)GlcNAc(b1-2)Man(a1-6)]Man(b1-4)GlcNAc(b1-4)GlcNAc
# Procedure, shortened: as §1
# [4] = molecular target: Fuc(a1-2)Gal(b1-4)GlcNAc(b1-3)GalNAc
# Procedure, shortened: as §1
# [5] = molecular target: Fuc(a1-2)Gal(b1-4)[Fuc(a1-3)]GlcNAc(b1-3)GalNAc
# Procedure, shortened: as §1
# [6] = molecular target: Fuc(a1-2)[GalNAc(a1-3)]Gal
# Procedure, shortened: as §1
# [7] = molecular target: Fuc(a1-2)[GalNAc(a1-3)]Gal(b1-3)GlcNAc
# Procedure, shortened: as §1
# [8] = molecular target: Fuc(a1-2)[GalNAc(a1-3)]Gal(b1-3)GlcNAc(b1-6)GalNAc
# Procedure, shortened: as §1
# [9] = molecular target: Fuc(a1-2)[GalNAc(a1-3)]Gal(b1-4)GlcNAc
# Procedure, shortened: as §1
# [10] = molecular target: Fuc(a1-3)[Gal3S(b1-4)]GlcNAc
# Procedure, shortened: as §1
# [11] = molecular target: Gal(a1-3)Gal(b1-4)GlcNAc(b1-3)GalNAc
# Procedure, shortened: as §1
# [12] = molecular target: Gal(b1-3)GlcNAc(b1-3)Gal(b1-4)Glc
# Procedure, shortened: as §1
# [13] = molecular target: Gal(b1-4)GlcNAc(b1-2)Man
# Procedure, shortened: as §1
# [14] = molecular target: Gal(b1-4)GlcNAc(b1-3)Gal(b1-3)GlcNAc
# Procedure, shortened: as §1
# [15] = molecular target: Gal(b1-4)GlcNAc(b1-3)Gal(b1-4)GlcNAc(b1-3)Gal(b1-4)GlcNAc(b1-2)Man(a1-3)[Gal(b1-4)GlcNAc(b1-3)Gal(b1-4)GlcNAc(b1-3)Gal(b1-4)GlcNAc(b1-2)Man(a1-6)]Man(b1-4)GlcNAc(b1-4)[Fuc(a1-6)]GlcNAc
# Procedure, shortened: as §1
# [16] = molecular target: Gal(b1-4)GlcNAc(b1-3)Gal(b1-4)GlcNAc(b1-3)Gal(b1-4)GlcNAc(b1-3)Gal(b1-4)GlcNAc(b1-3)Gal(b1-4)GlcNAc(b1-2)Man(a1-3)[Gal(b1-4)GlcNAc(b1-3)Gal(b1-4)GlcNAc(b1-3)Gal(b1-4)GlcNAc(b1-3)Gal(b1-4)GlcNAc(b1-3)Gal(b1-4)GlcNAc(b1-2)Man(a1-6)]Man(b1-4)GlcNAc(b1-4)[Fuc(a1-6)]GlcNAc
# Procedure, shortened: as §1
# [17] = molecular target: Gal(b1-4)GlcNAc(b1-3)Gal(b1-4)GlcNAc(b1-3)Gal(b1-4)GlcNAc(b1-3)Gal(b1-4)GlcNAc(b1-3)Gal(b1-4)GlcNAc(b1-2)[Gal(b1-4)GlcNAc(b1-3)Gal(b1-4)GlcNAc(b1-3)Gal(b1-4)GlcNAc(b1-3)Gal(b1-4)GlcNAc(b1-3)Gal(b1-4)GlcNAc(b1-6)]Man(a1-6)[Gal(b1-4)GlcNAc(b1-3)Gal(b1-4)GlcNAc(b1-3)Gal(b1-4)GlcNAc(b1-3)Gal(b1-4)GlcNAc(b1-3)Gal(b1-4)GlcNAc(b1-2)Man(a1-3)]Man(b1-4)GlcNAc(b1-4)[Fuc(a1-6)]GlcNAc
# Procedure, shortened: as §1
# [18] = molecular target: Gal(b1-4)GlcNAc(b1-3)GalNAc
# Procedure, shortened: as §1
# [19] = molecular target: Gal(b1-4)GlcNAc(b1-6)[Gal(b1-3)]GalNAc
# Procedure, shortened: as §1
# [20] = molecular target: Gal3S(b1-3)[Fuc(a1-4)]GlcNAc
# Procedure, shortened: as §1
# [21] = molecular target: Gal3S(b1-4)Glc6S
# Procedure, shortened: as §1
# [22] = molecular target: Gal3S(b1-4)GlcNAc
# Procedure, shortened: as §1
# [23] = molecular target: Gal3S(b1-4)[Fuc(a1-3)]Glc6S
# Procedure, shortened: as §1
# [24] = molecular target: Gal6S(b1-4)GlcNAc6S
# Procedure, shortened: as §1
# [25] = molecular target: GalNAc(b1-3)Gal(a1-6)Gal(b1-4)Glc
# Procedure, shortened: as §1
# [26] = molecular target: GalNAc4S6S(b1-4)GlcNAc
# Procedure, shortened: as §1
# [27] = molecular target: Glc(b1-4)Glc
# Procedure, shortened: as §1
# [28] = molecular target: GlcA(b1-3)Gal
# Procedure, shortened: as §1
# [29] = molecular target: GlcA(b1-6)Gal
# Procedure, shortened: as §1
# [30] = molecular target: GlcNAc(b1-2)Man(a1-3)[GlcNAc(b1-4)][GlcNAc(b1-2)Man(a1-6)]Man(b1-4)GlcNAc(b1-4)[Fuc(a1-6)]GlcNAc
# Procedure, shortened: as §1
# [31] = molecular target: GlcNAc(b1-3)Gal(b1-4)GlcNAc(b1-3)Gal(b1-4)GlcNAc(b1-3)Gal(b1-4)GlcNAc(b1-2)Man(a1-3)[GlcNAc(b1-3)Gal(b1-4)GlcNAc(b1-3)Gal(b1-4)GlcNAc(b1-3)Gal(b1-4)GlcNAc(b1-2)Man(a1-6)]Man(b1-4)GlcNAc(b1-4)[Fuc(a1-6)]GlcNAc
# Procedure, shortened: as §1
# [32] = molecular target: GlcNAc(b1-3)Gal(b1-4)GlcNAc(b1-3)[GlcNAc(b1-3)Gal(b1-4)GlcNAc(b1-3)]GalNAc
# Procedure, shortened: as §1
# [33] = molecular target: GlcNAc(b1-6)GalNAc
# Procedure, shortened: as §1
# [34] = molecular target: Man(a1-6)Man
# Procedure, shortened: as §1
# [35] = molecular target: Neu5Ac(a2-3)Gal(b1-3)GalNAc(b1-3)Gal(a1-4)Gal(b1-4)Glc
# Procedure, shortened: as §1
# [36] = molecular target: Neu5Ac(a2-3)Gal(b1-3)GalNAc(b1-4)[Neu5Ac(a2-8)Neu5Ac(a2-3)]Gal(b1-4)Glc
# Procedure, shortened: as §1
# [37] = molecular target: Neu5Ac(a2-3)Gal(b1-4)[Fuc(a1-3)]GlcNAc(b1-3)Gal(b1-4)[Fuc(a1-3)]GlcNAc(b1-3)Gal(b1-4)[Fuc(a1-3)]GlcNAc
# Procedure, shortened: as §1
# [38] = molecular target: Neu5Ac(a2-3)Gal(b1-4)[Fuc(a1-3)]GlcNAc(b1-3)GalNAc
# Procedure, shortened: as §1
# [39] = molecular target: Neu5Ac(a2-3)Gal(b1-4)[Fuc(a1-3)]GlcNAc(b1-6)[Neu5Ac(a2-3)Gal(b1-3)]GalNAc
# Procedure, shortened: as §1
# [40] = molecular target: Neu5Ac(a2-3)Gal6S(b1-4)[Fuc(a1-3)]GlcNAc
# Procedure, shortened: as §1
# [41] = molecular target: Neu5Ac(a2-6)Gal(b1-4)Glc
# Procedure, shortened: as §1
# [42] = molecular target: Neu5Ac(a2-6)Gal(b1-4)GlcNAc(b1-2)Man(a1-6)Man(b1-4)GlcNAc(b1-4)GlcNAc
# Procedure, shortened: as §1
# [43] = molecular target: Neu5Ac(a2-6)Gal(b1-4)GlcNAc(b1-3)Gal(b1-3)GlcNAc
# Procedure, shortened: as §1
# [44] = molecular target: Neu5Ac(a2-6)Gal(b1-4)GlcNAc(b1-3)Gal(b1-4)GlcNAc(b1-3)Gal(b1-4)GlcNAc(b1-2)Man(a1-3)[Neu5Ac(a2-6)Gal(b1-4)GlcNAc(b1-3)Gal(b1-4)GlcNAc(b1-3)Gal(b1-4)GlcNAc(b1-2)Man(a1-6)]GalNAc
# Procedure, shortened: as §1
# [45] = molecular target: Neu5Ac(a2-6)Gal(b1-4)GlcNAc(b1-3)Gal(b1-4)[Fuc(a1-3)]GlcNAc(b1-3)Gal(b1-4)[Fuc(a1-3)]GlcNAc
# Procedure, shortened: as §1
# [46] = molecular target: Neu5Ac(a2-6)Gal(b1-4)GlcNAc(b1-3)[Neu5Ac(a2-6)Gal(b1-4)GlcNAc(b1-6)]GalNAc
# Procedure, shortened: as §1
# [47] = molecular target: Neu5Ac(a2-8)Neu5Ac(a2-8)Neu5Ac(a2-3)[Gal(b1-3)GalNAc(b1-4)]Gal(b1-4)Glc
# Procedure, shortened: as §1
# [48] = molecular target: Neu5Ac(a2-8)Neu5Gc(a2-3)Gal(b1-4)GlcNAc
# Procedure, shortened: as §1
# [49] = molecular target: Neu5Ac9Ac(a2-3)Gal(b1-4)GlcNAc
# Procedure, shortened: as §1
# [50] = molecular target: Neu5Ac9Ac(a2-6)Gal(b1-4)GlcNAc
# Procedure, shortened: as §1
# [51] = molecular target: Neu5Gc(a2-8)Neu5Gc(a2-3)Gal(b1-4)GlcNAc
# Procedure, shortened: as §1
binder,measurement,setting,value
"SspB C123 (Streptococcus gordonii), Q54186 (protein) MAHFHYSSLLAQPQINKEIKNEDGVDIDRTLVAKQSIGKFELKTEALTAGRPKTTSFVLVDPLPTGYKFDLDATKAASTGFDTTYDEASHTVTFKATDETLATYNADLTKPVETLHPTVVGRVLNDGATYTNNFTLTVNDAYGIKSNVVRVTTPGKPNDPDNPNNNYIKPTKVNKNKEGLNIDGKEVLAGSTNYYELTWDLDQYKGDKSSKEAIQNGFYYVDDYPEEALDVRPDLVKVADEKGNQVSGVSVQQYDSLEAAPKKVQDLLKKANITVKGAFQLFSADNPEEFYKQYVSTGTSLVITDPMTVKSEFGKTGGKYENKAYQIDFGNGYATEVVVNNVPKITPKKDVTVSLDPTSENLDGQTVQLYQTFNYRLIGGFIPQNHSEELEDYSFVDDYDQAGDQYTGNYKTFSSLNLTMKDGSVIKAGTDLTSQTTAETDATNGIVTVRFKEDFLQKISLDSPFQAETYLQMRRIAIGTFENTYVNTVNKVAYASAAALEHHHHHH",glycan array binding signal (z-score),[1],-1.8
same,glycan array binding signal (z-score),[2],-0.17
same,glycan array binding signal (z-score),[3],2.68
same,glycan array binding signal (z-score),[4],-0.78
same,glycan array binding signal (z-score),[5],3.99
same,glycan array binding signal (z-score),[6],-0.539
same,glycan array binding signal (z-score),[7],0.229
same,glycan array binding signal (z-score),[8],-0.099
same,glycan array binding signal (z-score),[9],-0.406
same,glycan array binding signal (z-score),[10],0.073
same,glycan array binding signal (z-score),[11],-0.133
same,glycan array binding signal (z-score),[12],0.516
same,glycan array binding signal (z-score),[13],-0.183
same,glycan array binding signal (z-score),[14],1.37
same,glycan array binding signal (z-score),[15],1.26
same,glycan array binding signal (z-score),[16],0.993
same,glycan array binding signal (z-score),[17],2.74
same,glycan array binding signal (z-score),[18],0.085
same,glycan array binding signal (z-score),[19],0.155
same,glycan array binding signal (z-score),[20],0.284
same,glycan array binding signal (z-score),[21],0.314
same,glycan array binding signal (z-score),[22],0.468
same,glycan array binding signal (z-score),[23],5.71
same,glycan array binding signal (z-score),[24],1.05
same,glycan array binding signal (z-score),[25],-0.455
same,glycan array binding signal (z-score),[26],-0.886
same,glycan array binding signal (z-score),[27],-0.604
same,glycan array binding signal (z-score),[28],-1.48
same,glycan array binding signal (z-score),[29],3.52
same,glycan array binding signal (z-score),[30],-0.492
same,glycan array binding signal (z-score),[31],0.372
same,glycan array binding signal (z-score),[32],0.786
same,glycan array binding signal (z-score),[33],-0.398
same,glycan array binding signal (z-score),[34],3.13
same,glycan array binding signal (z-score),[35],-0.945
same,glycan array binding signal (z-score),[36],-0.494
same,glycan array binding signal (z-score),[37],2.7
same,glycan array binding signal (z-score),[38],2.98
same,glycan array binding signal (z-score),[39],3.38
same,glycan array binding signal (z-score),[40],-0.28
same,glycan array binding signal (z-score),[41],-0.254
same,glycan array binding signal (z-score),[42],-0.261
same,glycan array binding signal (z-score),[43],-0.017
same,glycan array binding signal (z-score),[44],3.21
same,glycan array binding signal (z-score),[45],0.632
same,glycan array binding signal (z-score),[46],-0.829
same,glycan array binding signal (z-score),[47],5.25
same,glycan array binding signal (z-score),[48],-0.198
same,glycan array binding signal (z-score),[49],-0.938
same,glycan array binding signal (z-score),[50],0.758
same,glycan array binding signal (z-score),[51],-0.249

# Reference: the supplement of paper PMC8728848
